# Calls of active or inactive are those of the source. No rule for the calls is given here.
# Assay: fluorescent intercalator displacement from DNA, late-stage follow-up, counter-screen for HCV NS3 helicase inhibitor project, biochemical, fluorescence, dose response (AID 2476)
row,SMILES,IC50
1,CCCCCOc1ccc(C2C(C(=O)c3ccc(C)o3)=C(O)C(=O)N2c2cc(C)on2)cc1 (configuration not stated),> 79.4 µM (inactive)
2,Cc1ccc(C(=O)C2=C(O)C(=O)N(Cc3ccco3)C2c2cccc(Cl)c2)o1 (configuration not stated),> 79.4 µM (inactive)
3,Cc1cc(N2C(=O)C(O)=C(C(=O)c3ccc(C)o3)C2c2ccc(OCc3ccccc3)cc2)no1 (configuration not stated),> 79.4 µM (inactive)
4,COc1cc(C2C(C(=O)c3ccc(C)o3)=C(O)C(=O)N2c2cc(C)on2)ccc1OCc1ccccc1 (configuration not stated),> 79.4 µM (inactive)
5,COc1cccc(-n2c(SCc3cc(=O)oc4cc(O)c(O)cc34)nc3ccccc3c2=O)c1,> 79.4 µM (inactive)
6,COc1ccc(C=NNC(=O)c2cc(O)c(O)c(O)c2)cc1COc1ccc(C(=O)OCC(C)C)cc1,> 79.4 µM (inactive)
7,CCOc1cccc(C2C(C(=O)c3ccc(C)o3)=C(O)C(=O)N2Cc2ccccc2)c1 (configuration not stated),> 79.4 µM (inactive)

# From PubChem BioAssay AID2476 (The Scripps Research Institute Molecular Screening Center, 2010)
